The list is not random: actives were taken first. Their share in the collection is about 7.6%.
p53 reactivation: qHTS assay for re-activators of p53 using a Luc reporter | 320,000 compounds, 0.063% hits | AID 504706, 2011 | H1299 p53-A138V BP100-luciferase reporter, luminescence, 24 h | Potency, µM (series often up to 92.2 µM), inactives show top-dose activity change, positive = activation, most hits filed as activators; note: potency is the fitted concentration of half-maximal effect; % of control where 0% means no effect; nearly all actives have a fitted effect of over 45% in size
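H1299 (p53-null), stable ts p53-A138V + BP100-Luc; 1000 cells/well, Opti-MEM/10% FBS; cpd 4 pt, 1:5; 24 h, 37 deg C, 5% CO2; detection reagent 10 min RT; luminescence.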
RORg inh: qHTS for inhibitors of ROR gamma transcriptional activity; Nuclear receptor ROR-gamma (Mus musculus), P51450; Drosophila S2 Gal4-RORgamma UAS-luciferase reporter, 20 h; Potency, µM (doses to about 53.6 µM), for the others: at the top dose activity change, negative = inhibition, most hits filed as inhibitors; 310,000 compounds, 5.4% hits; AID 2551, 2010; note: potency is the fitted concentration of half-maximal effect; % is set by controls: 0 for no effect and ±100 for the full control effect; nearly all actives have a fitted effect of over 60% in size
Target sequence (P51450 whole entry, looked up, the tested form may be a part): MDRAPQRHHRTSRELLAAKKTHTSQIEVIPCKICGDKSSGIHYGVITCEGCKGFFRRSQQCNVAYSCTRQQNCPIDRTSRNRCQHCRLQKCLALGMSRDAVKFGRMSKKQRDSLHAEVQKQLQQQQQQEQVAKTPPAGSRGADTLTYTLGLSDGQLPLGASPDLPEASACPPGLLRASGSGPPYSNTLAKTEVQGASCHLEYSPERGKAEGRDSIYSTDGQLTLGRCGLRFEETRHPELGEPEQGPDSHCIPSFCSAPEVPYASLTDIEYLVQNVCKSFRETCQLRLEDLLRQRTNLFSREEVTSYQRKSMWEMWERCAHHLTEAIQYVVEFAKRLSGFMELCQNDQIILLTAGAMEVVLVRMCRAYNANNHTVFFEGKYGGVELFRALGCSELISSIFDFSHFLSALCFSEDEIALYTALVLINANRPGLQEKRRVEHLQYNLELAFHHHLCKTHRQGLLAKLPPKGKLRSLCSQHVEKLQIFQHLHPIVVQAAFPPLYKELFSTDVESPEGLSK
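Schneider cells (Drosophila), stable Gal4 DBD–ROR gamma + UAS-luc; 1 hr cmpd preincubation; Cu2+ induction 700 uM final; 20 hr ambient; luminescence.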
Giardia killer: Small Molecules that selectively kill Giardia lamblia: qHTS | Giardia lamblia trophozoite viability | activity change, % at 7.66 µM, hits read low | 340,000 compounds, 0.15% hits | AID 540267, 2011; in the data active = activity change below about -80%; inconclusive = between about -30% and that limit;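 note: parasites exposed to compound for two days anaerobically before the ATP read; % is set by controls: 0 for no effect and ±100 for the full control effect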
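Trophozoites 100 cells/well + cpd; 48 hrs, 37 deg C, anaerobic. ATPLite 1-Step added, 15-30 min RT, luminescence read (ATP-based viability).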
ELG1 DNA repair: qHTS screen for small molecules that inhibit ELG1-dependent DNA repair in human embryonic kidney (HEK293T) cells expressing luciferase-tagged ELG1. HEK293T ELG1-luciferase reporter, luminescence, 16 h; DNA damage induced by 5-fluorouridine. Potency, µM (top dose mostly 46.1 µM), for inactives: at the highest dose activity change, negative = inhibition, usual class: inhibitors. 330,000 compounds, 2.3% hits. AID 504467, 2011; note: potency is the fitted concentration of half-maximal effect; % is set by controls: 0 for no effect and ±100 for the full control effect; nearly all actives have a fitted effect of over 55% in size
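Reporter activity after DNA damage by 5-fluorouridine is monitored. Compound-treated cells incubate 16 hr at 37 °C, then ONE-Glo is added for 30 min before luminescence reading.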
BRCA1 expr act: qHTS Assay to Identify Small Molecule Activators of BRCA1 Expression; MCF7-BRCA1-FFLuc reporter, luminescence, 48 h; response scale: scaled: vehicle 0%, 10 µM genistein 100%; Potency, µM (top dose mostly 46.1 µM), without a hit: at the top dose activation, most hits filed as activators; 380,000 compounds, 1.1% hits; AID 624202, 2012; note: potency is the fitted concentration of half-maximal effect; nearly all actives have a fitted effect of over 80% in size
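Luminescence from a BRCA1-driven firefly luciferase in MCF7 cells was read after 48 h compound exposure at 37 C. Data normalized against DMSO and a 10microM genistein activation control, then curve-fitted across the titration.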
VP16 counter: VP16 counterscreen qHTS for inhibitors of ROR gamma transcriptional activity; Drosophila S2 Gal4-VP16 UAS-luciferase, luminescence, 20 h; Potency, µM (series often up to 53.6 µM), for inactives: top-dose activity, negative = inhibition, most hits filed as inhibitors; 310,000 compounds, 3.5% hits; AID 2546, 2010;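 note: Gal4-VP16 expression switched on by copper sulfate through the metallothionein promoter; potency is the fitted concentration of half-maximal effect; % is set by controls: 0 for no effect and ±100 for the full control effect; nearly all actives have a fitted effect of over 50% in size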
Active calls of the source: *; ? = inconclusive; / = not tested or not shown; [ ] = dose if it differs, or a comment. Unless noted, calls come from the whole dose curve; as a rule, active = well fitted curve in the direction sought with a large enough effect; inconclusive = small, poorly fitted or top-dose-only effect, or another doubt; inactive = no such curve, though single readings can be large; an effect the other way counts as inactive or inconclusive.

SMILES | p53 reactivation | RORg inh | Giardia killer | ELG1 DNA repair | BRCA1 expr act | VP16 counter
O=c1[nH]c2ccccc2nc1/C=C/c1ccc(O)cc1 | 9.1% | -44.9% | -7.5 | ? | ? | ?
COc1cc(-c2cc(C(=O)Nc3ccncc3)c3ccccc3n2)cc(OC)c1OC | -7.2% | / | 21.2 | 6.51µM* | -28.4% | /
Cc1cccc(N2CCN(C(=O)CNC(=O)c3cccc([N+](=O)[O-])c3)CC2)c1C | -5.6% | ? | 12.7 | 18.3µM* | -33.7% | -2.0%
Oc1ccc(Cl)cc1C1=NNC(c2cccs2)C1 (configuration not stated) | -2.8% | 5.01µM* | -14.9 | ? | -2.4% | ?
COC(=O)c1ccc(-n2ccnc2)cc1 | -2.6% | -16.5% | 11.4 | -21.0% | -4.6% | ?
O=C(CSc1nnc(-c2cnccn2)n1Cc1ccco1)c1ccc(Cl)cc1 | -15.4% | 10µM* | 5.7 | 2.4% | 2.7% | ?
C=CCNC(=S)Nc1ccc(Cl)cc1F | 11.9% | 14.1µM* | -10.9 | ? | 43.8% | -10.2%
COC(=O)c1c(NC(=S)NN2CCOCC2)sc2c1CCCC2 | -2.0% | 1.26µM* | -17.5 | -17.4% | 3.0% | 3.98µM*
Cc1ccc(Cn2c(/C=C/c3ccco3)nc3ccccc32)cc1 | ? | 11.2µM* | 4.3 | ? | -49.4% | ?
CN1CCN(C(=O)c2ccccc2NC(=O)c2ccccc2Br)CC1 | 4.3% | -10.2% | -30.0 | 7.8% | -8.0% | -0.3%
CCN(CC)c1ccc(-n2c(C)c(C(C)=O)c(C(C)=O)c2C)cc1 | -1.6% | 40.8% | -1.6 | 10.3µM* | -43.9% | 5.0%
CC(O)CCC(=O)NNC1CC(=O)N(c2ccccc2)C1=O (configuration not stated) | 3.3% | -0.7% | ? | 16.9% | -2.0% | -6.3%
COc1cc2c(cc1O)CCN[C@@]21CS[C@H]2c3c(OC(C)=O)c(C)c4c(c3C(COC1=O)N1C2C2c3c(cc(C)c(OC)c3O)CC([C@@H]1O)N2C)OCO4 (some centres not stated) | / | 0.141µM* | / | / | / | 0.447µM*
CCc1nc(Nc2ccc(O)cc2)c2oc3ccccc3c2n1 | -5.0% | -24.5% | -10.7 | 16.4µM* | -19.8% | 3.1%
CCNC(=S)Nc1cc(OCC)c(NC(=O)c2ccco2)cc1OCC | -19.6% | 15.8µM* | 6.8 | ? | 0.2% | ?
COc1ccc(-n2ncc3c(NC(C)C)ncnc32)cc1 | 71.5% | 11.2µM* | ? | ? | 14.7% | ?
Cc1ccc(N2CC(C)Cn3c2nc2c3c(=O)[nH]c(=O)n2C)cc1 (configuration not stated) | 2.6% | 3.8% | -18.4 | 1.6% | 2.1% | 2.7%
CCc1ccc(/C=N/N2CCN(c3ccccn3)CC2)cc1 | 10.5% | 10.6% | -18.3 | ? | 12.6µM* | 13.5%
S=C(NC1CCCC1)NC1CC1 | -11.0% | 12.6µM* | -4.6 | -7.1% | -1.3% | ?
C=C(C)CNC(=S)N/N=C(\C)c1cccc(NC(C)=O)c1 | -2.0% | 10µM* | -6.7 | ? | 11.1% | ?
Cc1cc(Cl)ccc1NC(=O)CSc1nnc(-c2ccncc2)n1Cc1ccco1 | -6.4% | 15.9% | -2.0 | ? | -11.7% | -14.4%
CC(C)C(=O)NC(NC(=S)Nc1ccc(S(N)(=O)=O)cc1)C(Cl)(Cl)Cl (configuration not stated) | -3.2% | -6.8% | -4.3 | 5.3% | -2.5% | 1.1%
CCCCNC(=O)c1nn2cc(Br)cnc2c1Br | 2.3% | 15.8% | 16.9 | -5.5% | 14.5% | -3.0%
O=C(CCCn1c(=S)[nH]c2ccccc2c1=O)NC1CCCC1 | 14.6% | ? | 10.0 | -12.1% | 9.4%[1.84 µM] | -7.7%
c1ccc(CSc2nccc(-c3ccco3)n2)cc1 | / | / | 24.5 | / | 77.0% | /
SMILES | p53 reactivation | RORg inh | Giardia killer | ELG1 DNA repair | BRCA1 expr act | VP16 counter
CCS(=O)(=O)NCC(c1cccnc1)N1CCN(c2ccc(F)cc2)CC1 (configuration not stated) | 0.0% | 1.8% | -12.6 | -1.4% | 0.6% | -1.2%
O=C(Nc1ccc2c(c1)OCCO2)c1cc2ccccc2o1 | ? | -36.9% | ? | ? | ? | ?
COc1ccc(CC(=O)n2[nH]c(=O)cc(C)c2=O)cc1OC | 5.3% | 11.2µM* | -2.1 | 3.8% | -12.6% | ?
O=C(Cn1nnc(-c2ccccc2Cl)n1)N/N=C/c1ccc(-c2cccc(Cl)c2)o1 | 20.6% | 7.08µM* | 3.6 | ? | -25.7% | 6.31µM*
NC(=S)N=Nc1c(O)n(Cc2ccccc2)c2ccccc12 | 0.4% | 3.16µM* | 4.5 | ? | -14.0% | ?
Cc1c(NC(=O)/C(C#N)=C\c2cccs2)c(=O)n(-c2ccccc2)n1C | -9.9% | -5.9% | -8.8 | 5.9% | 32.6% | -2.6%
COCc1c(C(=O)Nc2ccc(C)c(S(=O)(=O)N3CCOCC3)c2)oc2ccccc12 | / | / | -6.4 | / | -4.2% | /
CC(=O)NC(C)CCc1ccccc1 (configuration not stated) | 7.4% | -11.7% | 27.9 | ? | 25.5% | -1.1%
CC(C)(C)c1ccc(OCc2ccc(C(=O)NCc3cccnc3)o2)cc1 | -5.5% | ? | -6.4 | ? | ? | 1.41µM*
CCc1ccc2c(c1)/C(=N/N(C)C(=S)NC)C(=O)N2 | -2.8% | 2.5% | -2.5 | -7.3% | -61.8% | 4.8%
Cc1cccc(-n2ncc3c(NCCCO)ncnc32)c1 | ? | 8.5% | 3.4 | ? | ? | -8.1%
COCCCNc1ncnc2nc[nH]c12 | 2.5% | ? | -15.0 | -1.6% | 1.5% | -6.6%
CCOC(=O)N/N=C/c1ccc(F)cc1F | ? | 2.3% | 6.5 | ? | 80.7% | -4.4%
CC(C)CC(C)c1cc(N)nc2nc3ccccc3n12 (configuration not stated) | -1.6% | 15.8µM* | 32.6 | 0.5% | -46.2% | -12.1%
CC(C)(C)C(=O)Oc1ccc2cc(-c3ccc4ccccc4n3)c(=O)oc2c1 | ? | -16.7% | -7.7 | ? | 14.1µM* | ?
Cc1ccc(N2C(=O)C3C4C=CC(CNC(=S)N5CCN(c6ccccn6)CC5)(O4)C3C2=O)cc1 (configuration not stated) | 1.8% | ? | 18.8 | -0.8% | -2.8% | -27.1%
Cc1cc(-n2c(C)cc(C(=S)N3CCOCC3)c2C)ccc1Br | 0.3% | 8.91µM* | ? | ? | -16.8% | ?
CCOC(=O)C1=C(C)N(CCCCCC(=O)O)C(=O)NC1c1ccc(Br)cc1 (configuration not stated) | / | -0.5% | -15.0 | -19.5% | 2.1% | -4.2%
O=C(N/N=C\c1ccc(Cl)s1)c1cccs1 | 14.4% | 5.62µM* | 13.0 | ? | 19.3% | 5.62µM*
CC(=O)Nc1cccc(/C(C)=N/NC(=S)NC(C)C)c1 | -5.2% | 7.94µM* | 6.6 | ? | 31.6% | ?
CC1(C)CC[C@]2(C(=O)O)CC[C@]3(C)C(=CCC4[C@@]5(C)CC[C@H](O)C(C)(C)[C@@H]5CC[C@]43C)C2C1 (some centres not stated) | / | -19.9% | / | / | / | 0.3%
